PubChem BioAssay (NCATS)
Records with an inconclusive call do not appear. Unless noted, the call rests on the fitted dose curve; in most records, active means well fitted curve in either direction with a large enough effect (not every such curve was filed as active); inconclusive means small, poorly fitted or top-dose-only effect, or another doubt; inactive means flat fitted curve, though single readings scatter.

Assays:
[1] = AP1 Signaling Pathway (AID 357); settings: ME-180 AP-1-bla reporter, EGF-induced, beta-lactamase ratio, 5 h; at 17.2 µM (top of the series) unless noted;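 further: ME-180 reporter cells stimulated with EGF at its EC50 level; on the % scale 0 is the no-effect control and ±100 the full control effect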
Procedure, shortened: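 AP-1-bla ME-180 cells, Opti-MEM + 0.5% dialyzed FBS, plated overnight 37 °C. Cpd titration + EC50 EGF, 5 h 37 °C. CCF4 2.5 h RT; ex 405, em 460/530 ratio → %activity, AC50.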

[2] = NFAT Signaling Pathway (AID 444); settings: Jurkat NFAT-bla M1, carbachol, beta-lactamase ratio, 5 h; at 17.2 µM (top of the series) unless noted;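 further: carbachol stimulus at about its EC50 of 1 µM final; on the % scale 0 is the no-effect control and ±100 the full control effect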
Procedure, shortened: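 Jurkat cells with NFAT-driven β-lactamase reporter and co-expressed M1 receptor, stimulated with carbachol (final 1 uM, ~EC50), compound titration, 5 h at 37 °C. CCF4 loaded 1 h at RT; 460/530 nm ratio gave %activity and AC50.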

[3] = Stat Signaling Pathway (AID 446); settings: ME-180 SIE beta-lactamase reporter, IL-6 stimulated, 5 h; at 17.2 µM (top of the series) unless noted;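 further: ME-180 cervical cancer cells given 40 pM IL-6 alongside compound; SIE-controlled beta-lactamase reporter measured as 460/530 nm FRET emission ratio; on the % scale 0 is the no-effect control and ±100 the full control effect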
Procedure, shortened: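 ME-180 SIE-bla cells; overnight plating; cpd + IL-6 40 pM, 5 h, 37 C; LiveBLAzer 2.5 h RT; 460/530 nm emission ratio. Normalized to 300 pM IL-6 and 125 nM JAK inhibitor controls.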

[4] = target: Glucocorticoid receptor (Homo sapiens) (UniProt P04150); assay: GR-GFP Redistribution (AID 450;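 active means compounds whose dose series gives a full or clear partial fitted curve of increased nuclear translocation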; further: potency means the concentration at half of the fitted maximal effect)
Glucocorticoid receptor (Homo sapiens), sequence (P04150 whole entry, looked up): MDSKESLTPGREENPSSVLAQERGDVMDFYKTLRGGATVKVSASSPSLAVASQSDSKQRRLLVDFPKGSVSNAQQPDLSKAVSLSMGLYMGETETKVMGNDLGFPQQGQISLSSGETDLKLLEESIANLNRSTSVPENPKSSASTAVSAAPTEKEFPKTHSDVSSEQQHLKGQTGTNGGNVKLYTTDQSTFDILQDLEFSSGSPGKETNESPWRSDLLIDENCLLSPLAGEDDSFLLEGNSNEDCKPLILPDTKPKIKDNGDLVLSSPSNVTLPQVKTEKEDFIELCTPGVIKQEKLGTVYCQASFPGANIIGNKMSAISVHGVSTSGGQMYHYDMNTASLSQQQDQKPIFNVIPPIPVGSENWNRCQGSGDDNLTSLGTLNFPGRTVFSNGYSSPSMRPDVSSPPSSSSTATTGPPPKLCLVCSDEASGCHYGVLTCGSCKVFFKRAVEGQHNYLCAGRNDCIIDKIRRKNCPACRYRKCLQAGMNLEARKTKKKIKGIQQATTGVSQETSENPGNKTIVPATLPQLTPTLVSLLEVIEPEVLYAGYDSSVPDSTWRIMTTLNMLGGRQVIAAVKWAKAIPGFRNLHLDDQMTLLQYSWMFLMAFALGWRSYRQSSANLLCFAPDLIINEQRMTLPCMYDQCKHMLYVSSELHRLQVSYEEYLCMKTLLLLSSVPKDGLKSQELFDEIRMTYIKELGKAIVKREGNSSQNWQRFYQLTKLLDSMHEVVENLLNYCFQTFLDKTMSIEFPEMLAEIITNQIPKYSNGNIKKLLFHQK

CSC1=C(C#N)C(c2ccc(C)s2)CC(=O)N1 (centres undefined)
inactive: activity change, negative = inhibition [1] -7.45% | activity change, negative = inhibition [2] -2.53% | activity, negative = inhibition [3] 7.78% | Potency [4] > 20.6 µM

C/C(=N/n1cnnc1)c1cccnc1
inactive: activity change, negative = inhibition [1] -1.84% | activity change, negative = inhibition [2] -0.807% | activity, negative = inhibition [3] 16.1% | Potency [4] > 20.6 µM

COc1ccc(C=NCCC2(O)CC(C)N(C)CC2C)cc1 (centres undefined)
inactive: activity change, negative = inhibition [1] -0.876% | activity change, negative = inhibition [2] 9.42% | activity, negative = inhibition [3] 11.9% | Potency [4] > 20.6 µM

c1ccc(-n2c(Cc3cccnc3)nc3cnccc32)cc1
inactive: activity change, negative = inhibition [1] -10.4% | activity change, negative = inhibition [2] 15.3% | activity, negative = inhibition [3] 6.69% | Potency [4] > 20.6 µM

O=C(CC(c1ccc(F)cc1)c1ccco1)N1CCCC1 (centres undefined)
inactive: activity change, negative = inhibition [1] -6.27% | activity change, negative = inhibition [2] -22.2% | activity, negative = inhibition [3] -1.51% | Potency [4] > 20.6 µM

COC(=O)CSc1nc(N)nc(C)c1Br
inactive: activity change, negative = inhibition [1] 5.47% | activity change, negative = inhibition [2] 1.04% | activity, negative = inhibition [3] 2.44% | Potency [4] > 20.6 µM

COc1cc(/C=N/n2nnnc2N)ccc1O
inactive: activity change, negative = inhibition [1] -2.54% | activity change, negative = inhibition [2] -23.8% | activity, negative = inhibition [3] -1.69% | Potency [4] > 20.6 µM

CCOC(=O)c1cc2c(=O)n3cccc(C)c3nc2n(Cc2cccnc2)c1=N
inactive: activity change, negative = inhibition [1] 13.7% | activity change, negative = inhibition [2] -26.5% | activity, negative = inhibition [3] 12% | Potency [4] > 20.6 µM

CCn1c(SCC(=O)Nc2ccccc2C(=O)OC)nnc1-c1ccc(N)cc1
inactive: activity change, negative = inhibition [1] -23.2% | activity change, negative = inhibition [2] -3.89% | activity, negative = inhibition [3] 0.432% | Potency [4] > 20.6 µM

O=c1[nH]c2sc3c(c2c(=O)n1Cc1ccccc1)CCC3
inactive: activity change, negative = inhibition [1] -27.5% | activity change, negative = inhibition [2] 16.2% | activity, negative = inhibition [3] -5.31% | Potency [4] > 20.6 µM

Nc1nnc(CC2=CCCCC2)s1
inactive: activity change, negative = inhibition [1] 1.59% | activity change, negative = inhibition [2] -3.51% | activity, negative = inhibition [3] 3.57% | Potency [4] > 20.6 µM

Cc1cc(/C(O)=C2\C(=O)C(=O)N(CCN(C)C)C2c2ccncc2)ccc1OCc1ccccc1 (centres undefined)
inactive: activity change, negative = inhibition [1] -14.5% | activity change, negative = inhibition [2] 17.3% | activity, negative = inhibition [3] 4.75% | Potency [4] > 20.6 µM

Cc1cc2nncn2c(Cc2ccccc2)n1
inactive: activity change, negative = inhibition [1] -3.42% | activity change, negative = inhibition [2] -3.53% | activity, negative = inhibition [3] -8.81% | Potency [4] > 20.6 µM

COc1ccc(OC)c(C2NC(=O)c3sc(=S)n(-c4ccccc4)c3N2)c1 (centres undefined)
inactive: activity change, negative = inhibition [1] -13.3% | activity change, negative = inhibition [2] -12.2% | activity, negative = inhibition [3] -13.8% | Potency [4] > 20.6 µM

COc1cc(S(=O)(=O)N2CCN(c3ccc(F)cc3)CC2)ccc1Cl
inactive: activity change, negative = inhibition [1] 5.09% | activity change, negative = inhibition [2] -11.7% | activity, negative = inhibition [3] -12.1% | Potency [4] > 20.6 µM

OC(CCCN1CCC(O)(c2ccc(Cl)cc2)CC1)c1ccc(F)cc1 (centres undefined)
inactive: activity change, negative = inhibition [1] -2.74% | activity change, negative = inhibition [2] -27.5% | activity, negative = inhibition [3] 4.61% | Potency [4] > 20.6 µM

CC(C)(C)C1=Nn2c(nnc2C2CCCCC2)SC1
inactive: activity change, negative = inhibition [1] -2.23% | activity change, negative = inhibition [2] -6.37% | activity, negative = inhibition [3] 22.7% | Potency [4] > 20.6 µM

CC(=O)OCC(=O)[C@H]1CC[C@H]2[C@@H]3CC=C4C[C@@H](O)CC[C@]4(C)[C@H]3CC[C@]12C
inactive: activity change, negative = inhibition [1] 12.9% | activity change, negative = inhibition [2] 4.8% | activity, negative = inhibition [3] -2.21% | Potency [4] > 20.6 µM

COn1c(=S)[nH]c2ccccc2c1=O
inactive: activity change, negative = inhibition [1] 20.1% | activity change, negative = inhibition [2] 11.2% | activity, negative = inhibition [3] 8.68% | Potency [4] > 20.6 µM

COc1cccc(COc2nc3c(c(=O)n(C)c(=O)n3C)n2C)c1
inactive: activity change, negative = inhibition [1] -9.75% | activity change, negative = inhibition [2] 12.8% | activity, negative = inhibition [3] -3.58% | Potency [4] > 20.6 µM

COC(=O)c1ccc(C2/C(=C(\O)c3ccc4c(c3)OCCO4)C(=O)C(=O)N2CCCN(C)C)cc1 (centres undefined)
inactive: activity change, negative = inhibition [1] 10.1% | activity change, negative = inhibition [2] 5.87% | activity, negative = inhibition [3] -5.8% | Potency [4] > 20.6 µM

COc1cccc(NC(=O)CC2SC(=Nc3ccccc3)NC2=O)c1 (centres undefined)
inactive: activity change, negative = inhibition [1] -10.5% | activity change, negative = inhibition [2] 2.42% | activity, negative = inhibition [3] -17.8% | Potency [4] > 20.6 µM

O=C1NC2c3ccccc3C(=O)N2c2c1cnn2-c1ccccc1 (centres undefined)
inactive: activity change, negative = inhibition [1] -6.7% | activity change, negative = inhibition [2] -1.9% | activity, negative = inhibition [3] -7.17% | Potency [4] > 20.6 µM

Cc1cc(=O)oc2cc(OCC(=O)NCc3cccnc3)ccc12
inactive: activity change, negative = inhibition [1] 0.0607% | activity change, negative = inhibition [2] -8.13% | activity, negative = inhibition [3] -2.73% | Potency [4] > 20.6 µM

Cc1cccc(C)c1NC(=O)CSCC(=O)c1ccc(O)c(O)c1
inactive: activity change, negative = inhibition [1] -12.4% | activity change, negative = inhibition [2] 22.8% | activity, negative = inhibition [3] -19.4% | Potency [4] > 20.6 µM

O=C1CCC(=O)N1c1nc2n(n1)C(c1ccccc1)C=C(c1ccc(Br)cc1)N2 (centres undefined)
inactive: activity change, negative = inhibition [1] -22.1% | activity change, negative = inhibition [2] 3.81% | activity, negative = inhibition [3] -13.7% | Potency [4] > 20.6 µM
